This is a sample that favours compounds with a hit; in the whole collection about 10% have one here.
ALOX12 inhib: blocks human 12-lipoxygenase activity; 150,000 compounds, 0.12% hits; P18054; Potency, µM (series often up to 57.1 µM), usual class: inhibitors; purified 12-hLO, xylenol orange hydroperoxide absorbance; further: nearly all actives have a fitted effect of over 55% in size
Target sequence (P18054 whole entry, looked up): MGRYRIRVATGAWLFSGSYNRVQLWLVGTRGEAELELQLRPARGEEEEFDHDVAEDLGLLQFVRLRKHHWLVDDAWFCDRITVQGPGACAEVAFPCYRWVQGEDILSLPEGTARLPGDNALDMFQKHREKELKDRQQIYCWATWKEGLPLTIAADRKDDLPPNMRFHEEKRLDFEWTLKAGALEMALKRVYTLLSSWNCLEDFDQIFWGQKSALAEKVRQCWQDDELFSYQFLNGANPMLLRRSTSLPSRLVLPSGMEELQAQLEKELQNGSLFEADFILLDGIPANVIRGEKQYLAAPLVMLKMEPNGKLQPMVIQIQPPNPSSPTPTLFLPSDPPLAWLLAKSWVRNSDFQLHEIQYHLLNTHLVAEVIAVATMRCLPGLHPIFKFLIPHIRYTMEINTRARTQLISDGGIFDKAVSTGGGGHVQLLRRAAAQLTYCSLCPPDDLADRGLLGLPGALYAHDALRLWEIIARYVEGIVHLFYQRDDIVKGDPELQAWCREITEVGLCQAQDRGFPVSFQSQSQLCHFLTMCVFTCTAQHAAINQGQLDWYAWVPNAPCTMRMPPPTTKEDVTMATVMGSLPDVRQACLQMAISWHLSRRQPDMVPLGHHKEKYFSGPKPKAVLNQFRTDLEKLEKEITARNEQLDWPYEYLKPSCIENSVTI
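Hydroperoxide formation by human 12-lipoxygenase from 40 uM arachidonic acid was followed colorimetrically via ferric-xylenol orange complex, using the 573/405 nm absorbance ratio. Enzyme concentration was 150 nM, with 30 min reaction at room temperature.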
PNC assembly inh: inhibitors of perinucleolar compartment assembly; PC3M PTB-GFP, PNC prevalence imaging, 16 h; hits give low values; activity change (PNC), negative = inhibition, % at 10 µM; 140,000 compounds, 3.1% hits;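 active means readout at or below -70, meaning at least 70% loss of cells showing the perinucleolar compartment, a nuclear body marking cancer cells; inconclusive means readout between -30 and a set limit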
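Compounds are pinned in duplicate onto adhered PC3M cells stably expressing GFP-tagged PTB and incubated 16 h at 37 C. Cells are then fixed, nuclei stained with Hoechst, and PNC-positive cells counted.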
HPGD inh: blocks human HPGD enzyme activity | P15428 | purified HPGD, NADH fluorescence kinetic, PGE2 substrate | Potency, µM, hits mostly inhibitors | 150,000 compounds, 4.3% hits; active means well fitted inhibition curve with a large enough effect, not every such curve was filed as active; inconclusive means small, poorly fitted or top-dose-only effect, or another doubt; inactive means no such curve, though single readings can be large or run the other way
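20 nM HPGD preincubated 15 min at room temperature with compound in 50 mM Tris-HCl pH 8, 0.01% Tween 20. Started with 1 mM NAD+ and 30 uM prostaglandin E2; NADH fluorescence (360/450 nm) read 5 times over 30-s intervals, last minus first.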
aGal spleen mod: inhibitors or activators of human alpha-galactosidase in spleen homogenate. P06280. human spleen homogenate, 4MU-alpha-Gal fluorescence, 40 min. Potency, µM (highest dose often 80 µM), usual class: inhibitors. 240,000 compounds, 0.008% hits
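qHTS titration in buffer at pH 5.0. Alpha-galactosidase activity in spleen homogenate was measured via 4-methylumbelliferone release from 1 mM fluorogenic substrate after 40 min at 37C and a pH 10 stop. AC50 came from Hill fits of control-normalized data.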
GLA inh pH 4.5: blocks human alpha-galactosidase A at pH 4.5; P06280; purified enzyme, 4-MU-alpha-Gal fluorescence, pH 4.5; activity change, negative = inhibition, % at 105 µM; 230,000 tested, under 10 active; AID 1467
ALDH1A1 block: ALDH1A1 (human) enzyme inhibition | P00352 | Purified ALDH1A1, NADH fluorescence, propionaldehyde substrate | Potency, µM (series often up to 75.3 µM), hits mostly inhibitors | 220,000 compounds, 7.3% hits; active means well fitted inhibition curve with a large enough effect, not every such curve was filed as active; inconclusive means small, poorly fitted or top-dose-only effect, or another doubt; inactive means no such curve, though single readings can be large or run the other way
A number is an active result; - = inactive; ? = inconclusive; . = not tested or not shown; [ ] = dose if it differs, or a comment. Unless noted, the call rests on the fitted dose curve; in most records, active means well fitted curve in the direction sought with a large enough effect; inconclusive means small, poorly fitted or top-dose-only effect, or another doubt; inactive means no such curve, though single readings can be large; an effect the other way counts as inactive or inconclusive.

SMILES	ALOX12 inhib	PNC assembly inh	HPGD inh	aGal spleen mod	GLA inh pH 4.5	ALDH1A1 block
O=C(CCN1C(=O)C2C3C=CC(C3)C2C1=O)NCCc1ccccc1Cl (configuration not stated)	-	-	-	-	-	8.9µM
COc1cc(/C(C)=N/NC(=O)C(O)(c2ccccc2)c2ccccc2)ccc1O	.	.	.	-	-	-
COc1ccc(N2CCN(C(=O)CSc3nnc4n3C(C)(C)Cc3ccccc3-4)CC2)cc1	-	-80	-	-	-	22µM
Cc1ccc(S(=O)(=O)NCC(=O)N(CCc2ccccc2)CC(=O)NCc2ccco2)cc1	-	-	-	-	-	28µM
CC(C)(C)c1ccc(NC(=O)N2CCCN(c3ccc([N+](=O)[O-])cn3)CC2)cc1	.	.	.	-	-	16µM
Cc1nc(NCC2CCCO2)[nH]c(=O)c1CCC(C)C (configuration not stated)	-	-	-	-	-	-
CC(C)(C)C(=O)CC1(O)C(=O)N(Cc2ccccc2)c2ccccc21 (configuration not stated)	-	-	-	-	-	7.1µM
Cc1ccc(S(=O)(=O)NC(=O)Nn2c(C)nnc2C)cc1	-	-80	-	-	-	-
CCCCCCCCCCCCC/C=C\[C@@H](O)[C@H](CO)NC(C)=O	-	.	-	-	-	-
Cc1cccnc1N(C(=O)Nc1ccccc1)C1=NCC(C)(C)S1	-	-89	-	-	-	-
Cc1ccc2nsnc2c1S(=O)(=O)NC1CC1	-	-	-	-	-	-
COc1ccc(CNc2ncncc2-c2ccccc2C(F)(F)F)c(OC)c1	.	.	.	-	.	-
C=CCNC(=S)NNc1nc(Nc2ccccc2)nc(N2CCCCC2)n1	.	.	.	-	-	15.8µM
Cc1sc2nc(SCC(=O)NCc3cccs3)[nH]c(=O)c2c1C	-	-	25.1µM	-	-	-
COc1ccc(-c2nnc3n2N=C(c2c(OC)cccc2OC)CS3)cc1	.	.	.	-	.	.
COc1ccc(CNC(=S)Nc2cc(OC)ccc2OC)cc1	-	-	-	-	-	?
CC(=O)N(Cc1c(C)nn(-c2ccccc2)c1Cl)c1ccc(Cl)cc1	-	?	-	-	-	-
COc1ccc(/C=C/C(=O)c2nc3ccccc3n2CC(=O)c2ccc(OC)cc2)cc1	-	-	-	-	-	15.8µM
N#Cc1cnc(SCC(=O)c2ccccc2)nc1N	-	-	-	-	-	-
Cc1sc2nc3c(C(=O)N4CCCC4)cc(C(=O)c4ccccc4O)cn3c(=O)c2c1C	.	.	.	-	-	20µM
Cc1ccc(S(=O)(=O)NNC(=O)c2cc(C)cs2)cc1	.	.	.	-	-	.
COC(=O)[C@@H]1C[C@@H]2CC[C@@H](O)C[C@@H]2N1Cc1ccc(-c2ccccc2)cc1	-	.	-	-	-	-
Clc1ccccc1Cn1nnc(-c2ccccc2)n1	.	.	.	-	-	-
O=C(CN1C(=O)CCC1=O)Nc1ccc(Br)cc1	5.6µM	-	-	-	-	2.5µM
O=C(c1cc([N+](=O)[O-])ccc1N1CCCCC1)N1CCCCC1	-	-	?	-	-	20µM
O=C1NC(=S)N/C1=C\c1ccccc1OCc1ccc(C(=O)O)cc1	.	.	.	-	-	.
NNC(=O)c1[nH]c2ccc(Cl)cc2c1-c1ccccc1	.	.	.	-	-	1.12µM
